Compound activity from PubChem BioAssay.
FadD28 FP inh: inhibitors of Mycobacterium tuberculosis FadD28 bisubstrate binding. AID 588549. hit rate 0.22% among 360,000. FadD28 bisubstrate probe binding, fluorescence polarization. inhibition, % at 12.5 µM; in the data active = inhibition above about 8.5%, passing the limit was not always enough; inconclusive = no clear call, values can overlap the other calls
PrP 5UTR inh: suppresses PrP 5' UTR mRNA reporter expression. cell-based PrP 5' UTR mRNA reporter, plate reader. AID 488862. hit rate 0.35% among 340,000. inhibition, % (concentration not given with the values); in the data active = inhibition above about 52%
Mtb BioA inh: BioA (M. tuberculosis) enzyme inhibition. purified M. tuberculosis BioA enzyme, plate reader. inhibition, % at 9.99 µM. hit rate 0.096% among 360,000; in the data active = inhibition above about 40%; inconclusive = no clear call, values can overlap the other calls
Y pestis TopoI: inhibitors of Yersinia pestis topoisomerase I | Y. pestis Topo-I cleavage product accumulation, plate reader | activity, % at 10 µM | hit rate 0.064% among 360,000; in the data active = activity above about 50%, passing the limit was not always enough; inconclusive = no clear call, values can overlap the other calls
PfHsp40 yeast: compounds rescuing yeast from Plasmodium falciparum HSP40 toxicity; growth rescue, % at 12.5 µM; AID 504582; S. cerevisiae expressing PfHsp40, growth rescue, ATP luminescence; hit rate 0.68% among 340,000; in the data active = growth rescue above about 28%, passing the limit was not always enough; inconclusive = no clear call, values can overlap the other calls;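 also: yeast W303a lacking pdr1 and pdr3 grown in galactose medium; growth measured after three days at 30 °C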
Numbers stand for hits; 0 = inactive; ? = inconclusive; - = no result given. Sampled rows, rich in hits. Any-hit rate of the full collection: about 1.1%.

SMILES | FadD28 FP inh | PrP 5UTR inh | Mtb BioA inh | Y pestis TopoI | PfHsp40 yeast
Cc1ccc(S(=O)(=O)N[C@@H]2CC[C@H](CCNC(=O)C3CCC3)O[C@H]2CO)cc1 | - | - | 0 | - | -
CCn1cc(C(=O)NC2CC(C)(C)Cc3c2cnn3-c2cccc(F)c2)cn1 (configuration not stated) | 0 | 0 | 0 | 0 | 0
O=C(N/N=C/c1sc(N2CCOCC2)nc1-c1ccccc1)c1ccccc1Cl | 0 | 0 | 0 | 0 | 0
CC(=O)c1c(C)[nH]c(C(=O)COC(=O)CCSc2ccccc2)c1C | 0 | 0 | 0 | 0 | 0
C=C1C(=O)OC2CC(C)C3C=CC(=O)C3(C)C(O)C12 (configuration not stated) | 0 | 0 | - | 0 | 0
O=[N+]([O-])c1ccc(OCCOCCOc2ccc([N+](=O)[O-])cc2)cc1 | 0 | 0 | 0 | 0 | 0
c1ccc(C2=Nc3ccccc3OC2)cc1 | 0 | 0 | 0 | 0 | 50
CN(C)c1ccc(C(=O)c2ccc(O)cc2O)cc1 | 0 | 0 | 0 | 0 | 0
CN(C(=O)c1cccc(NC(=O)Cc2ccc(NC(=O)C3CCN(S(=O)(=O)c4cccc([N+](=O)[O-])c4)CC3)cc2)c1)C1CCC1 | 0 | 0 | 0 | 0 | 0
COC(=O)C1=NN(C(=O)c2cccc(Br)c2)C(O)(c2ccc(Cl)cc2)C1 (configuration not stated) | 0 | 0 | 0 | 0 | 493.8
O=C(O)c1cc(N/N=C/c2ccc(-c3ccccc3)cc2)ccc1Cl | 19 | 0 | 0 | 0 | 0
CC(C)c1ccc(N(CC(=O)NCc2ccc(F)cc2)C(=O)c2snc(C(N)=O)c2N)cc1 | 0 | 0 | 0 | 67 | 0
COc1ccccc1-c1sc2cc3c(cc2c1-c1ccc(OCCN2CCCCC2)cc1)OCO3 | 0 | 0 | 0 | 0 | 43
Brc1cc2c(cc1C1Nc3ccccc3C3C=CCC31)OCO2 (configuration not stated) | 0 | 0 | - | 0 | 0
O=C(O)c1cc(-c2ccc(/C=C3/SC(=S)N(Cc4ccccc4)C3=O)o2)ccc1Cl | 28 | 0 | 0 | 0 | 0
Cc1ccc(OCC(O)CN2C(=O)NC(C)(C)C2=O)cc1C (configuration not stated) | 0 | 0 | 0 | 0 | 0
CC(C)CSC1=NSC2=NC(=O)/C(=C\c3coc4ccccc4c3=O)C(=N)N12 | 14.4 | 0 | - | 0 | 0
CCN(CC)c1ccc(/C=C2\C(=O)c3ccc(C(=O)O)cc3C2=O)cc1 | 25 | 0 | - | 0 | 0
O=C(O)c1ccc(N/N=C/C=C/c2ccccc2)cc1 | 0 | 0 | 0 | 0 | 458
C[C@@H]1CN([C@H](C)CO)C(=O)c2cc(NC(=O)CCN3CCOCC3)ccc2O[C@H]1CN(C)Cc1ccc2c(c1)OCO2 | - | - | 0 | - | -
Cc1noc(C)c1S(=O)(=O)Nc1ccc2c(c1)C(=O)N([C@@H](C)CO)C[C@@H](C)[C@H](CN(C)S(=O)(=O)c1ccccc1)OCCCC[C@H](C)O2 | - | - | 0 | - | -
C[C@@H]1CCCCO[C@@H](CN(C)S(=O)(=O)c2ccc(Cl)cc2)[C@H](C)CN([C@H](C)CO)C(=O)c2cc(NC(=O)Nc3ccccc3)ccc2O1 | - | - | 0 | - | -
O=C(C[C@@H]1CC[C@H](NS(=O)(=O)c2ccc(F)cc2)[C@H](CO)O1)NCCc1ccncc1 | - | - | 0 | - | -
O=C1COc2ccc(S(=O)(=O)N3CCN(c4cccc(Cl)c4)CC3)cc2N1 | 0 | 0 | 0 | 0 | 53
Cc1c(Br)c(O)c(Br)c(O)c1/C=N/n1c(-c2ccccc2)n[nH]c1=S | 21 | 0 | 0 | 0 | 0
SMILES | FadD28 FP inh | PrP 5UTR inh | Mtb BioA inh | Y pestis TopoI | PfHsp40 yeast
C=CCOC(=O)c1cc(-c2ccc(/C=C3\C(=O)NC(=O)C(C#N)=C3C)o2)ccc1Cl | 20 | 0 | 0 | 0 | ?
CN(C)/N=C/c1ccc([N+](=O)[O-])cc1[N+](=O)[O-] | 0 | 0 | - | 0 | 31
S=C(NCCSCc1c(Cl)cccc1Cl)Nc1ccccc1 | 0 | 0 | 0 | 0 | 285
O=C1CC(N2CCN(c3ccc(O)cc3)CC2)C(=O)N1c1ccc2c(c1)OCO2 (configuration not stated) | 0 | 0 | - | 0 | 0
CCOc1ccc(NC(=O)CSc2ccc(-c3ccccn3)nn2)cc1 | 0 | 0 | - | 0 | 0
CCN1CCN(CC(=O)Nc2cc(S(=O)(=O)N3CCCCC3)ccc2Cl)CC1 | 0 | 0 | 0 | 0 | 56
O=C1CCCc2c1cc(-c1ccccc1)n2-c1ccc(O)cc1 | 0 | 0 | - | 0 | 0
O=C(N/N=C(\c1ccccc1)c1ccccn1)c1ccccc1Cl | 0 | 0 | 0 | 0 | 0
Cc1ccc(CNC(=O)CCn2cc(-c3ccc(C)cc3)nc2CCN)cc1 | 0 | 0 | 0 | 0 | 40
COc1ccc(C(=O)CC(=O)C(=O)Nc2ccccc2)cc1 | 0 | 0 | - | 0 | 57
Cc1ccc(NC(=S)N(CCN(C)C)Cc2cccs2)cc1 | 0 | 0 | - | 0 | 0
O=C(c1ccc(N2CCN(C(=O)c3cccc(F)c3)CC2)cc1)c1cccc(F)c1 | 0 | 0 | 0 | 0 | 0
Cc1ccc(S(=O)(=O)N[C@@H]2CC[C@H](CCn3cc(-c4cccnc4)nn3)O[C@@H]2CO)cc1 | - | - | 0 | - | -
O=C(O)c1ccccc1NC(c1ccccc1)c1ccc(Cl)cc1 (configuration not stated) | 12 | 0 | - | 0 | 0
Cc1ccc(S(=O)(=O)N2C[C@@H](O)COC[C@@H]3O[C@H](CC(=O)N[C@@H]4CCN(Cc5ccccc5)C4)CC[C@H]32)cc1 | - | - | 0 | - | -
O=C(O)COc1ccccc1C(Nc1cccnc1)c1cc(Cl)c2cccnc2c1O (configuration not stated) | 0 | 0 | - | 0 | 106.1
O=[N+]([O-])c1ccc(/C=N/NC(=S)Nc2ccc(Cl)cc2Cl)s1 | 0 | 0 | 0 | 0 | 240
CC1Cc2nc(SCC(=O)N3CCN(c4ccccc4)CC3)n(C)c(=O)c2S1 (configuration not stated) | 0 | 0 | 0 | 0 | 0
CC(=N/O)/C(=N\O)c1ccc(C)o1 | 0 | 0 | 0 | 0 | 242
Cc1noc(C)c1NC(=O)Nc1cccc2c1O[C@@H](CN(C)Cc1ccc(Cl)c(Cl)c1)[C@@H](C)CN([C@H](C)CO)C2=O | - | - | 0 | - | -
CCCOC(=O)c1ccc(NC(=O)CC(C)(C)C)cc1 | 0 | 0 | - | 0 | 52
CCCCCCNC(=O)CC(c1ccccc1)c1cc(Br)ccc1O (configuration not stated) | 0 | 0 | 0 | 0 | 40
Cc1occc1C(=O)NC(C)C12CC3CC(CC(C3)C1)C2 (configuration not stated) | 0 | 0 | - | 0 | 104.7
CC(=O)N1[C@@H]2Cn3c(ccc(C4=CCCCC4)c3=O)[C@H]1[C@@H](C(=O)NC1CCC1)[C@@H]2CO | - | - | 0 | - | -
C[C@H]1CN([C@@H](C)CO)C(=O)Cc2cc(NC(=O)CCN3CCOCC3)ccc2O[C@@H]1CN(C)Cc1ccc2c(c1)OCO2 | - | - | 0 | - | -
O=C(O)CN1C(=O)NC2(CCOc3ccccc32)C1=O (configuration not stated) | 0 | 0 | 0 | 0 | 0
COC(=O)COc1ccc(Cl)cc1C1Nc2ccccc2C(=O)N1c1ccc(OC)cc1 (configuration not stated) | 23 | 0 | 0 | 0 | 0
O=C(c1cccc(COc2ccc(Cl)cc2Cl)c1)N1CCN(c2ccccn2)CC1 | 0 | 0 | 0 | 0 | 28
O=C(c1ccc(S(=O)(=O)N2CCCCCC2)cc1)N1CCC(CN2C(=O)c3cccc4cccc(c34)C2=O)CC1 | 0 | 0 | 0 | 0 | 44
Cc1nnc(SCC(=O)N(C)CC(=O)Nc2ccccc2Cl)s1 | 0 | 0 | 0 | 0 | 0
